Screening data as filed in PubChem BioAssay.
FBW7 act: human FBW7 E3 ligase activation, primary screen; Q969H0; AlphaScreen FBW7–phospho-cyclin E peptide binding, activator screen; normalized activity (activation), % at 26.1 µM; 650,000 tested, 0.13% active; AID 1259310; in the data active = normalized activity above about 1.9%;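 note: purified mutant Fbw7 with reduced substrate affinity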
Target sequence (Q969H0 whole entry, looked up): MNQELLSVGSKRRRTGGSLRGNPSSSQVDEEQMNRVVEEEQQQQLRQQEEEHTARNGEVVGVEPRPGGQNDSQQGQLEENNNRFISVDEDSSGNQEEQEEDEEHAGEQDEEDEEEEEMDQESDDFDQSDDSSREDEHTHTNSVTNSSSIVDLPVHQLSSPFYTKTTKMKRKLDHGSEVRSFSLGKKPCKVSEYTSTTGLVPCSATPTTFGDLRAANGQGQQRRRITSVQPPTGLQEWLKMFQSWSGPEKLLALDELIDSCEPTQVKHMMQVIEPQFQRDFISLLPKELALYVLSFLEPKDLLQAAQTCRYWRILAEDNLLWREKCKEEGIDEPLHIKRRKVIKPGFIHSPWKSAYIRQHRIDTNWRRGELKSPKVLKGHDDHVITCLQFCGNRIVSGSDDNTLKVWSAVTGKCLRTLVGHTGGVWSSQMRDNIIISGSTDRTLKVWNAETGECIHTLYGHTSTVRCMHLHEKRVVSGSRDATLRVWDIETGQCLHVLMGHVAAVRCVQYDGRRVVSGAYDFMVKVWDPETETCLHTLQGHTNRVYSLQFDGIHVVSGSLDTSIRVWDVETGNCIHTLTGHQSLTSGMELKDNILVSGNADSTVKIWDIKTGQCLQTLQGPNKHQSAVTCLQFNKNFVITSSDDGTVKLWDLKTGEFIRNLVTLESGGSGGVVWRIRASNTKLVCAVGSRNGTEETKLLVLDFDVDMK
MITF primary: blocks human microphthalmia-associated transcription factor | O75030 | AlphaScreen MITF homodimerization, bead proximity signal | inhibition, % at 2.6 µM | 650,000 tested, 0.91% active; in the data active = inhibition above about 50%;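 note: 0% = vehicle wells with protein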
TEAD-YAP block: TEAD-YAP interaction inhibition; HEK-TIYL cells, TEAD-Gal4/YAP UAS-luciferase luminescence; 640,000 tested, 1.4% active; AID 1259422; inhibition, % at 9.12 µM; in the data active = inhibition above about 32%;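 note: 0% = median of test compound wells and 100% = reference inhibitor wells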
GPR151 activ: activates the human receptor GPR151. activation, % at 11.2 µM. 650,000 tested, 1% active. PathHunter beta-arrestin GPR151 cells, luminescence. Q8TDV0; in the data active = activation above about 4.9%;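 note: 0% = median of compound wells and 100% = cells with positive control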
An asterisk follows results filed as active. In the library only some 3.5% were active in any assay of this set; here they are far more common.

SMILES	FBW7 act	MITF primary	TEAD-YAP block	GPR151 activ
Brc1ccc(-c2ccc(C3CCCCC3)cn2)cc1	0	6	63*	1
COc1ccc(NC(=S)NNc2ccc(C(=O)O)cc2)cc1	0	2	40*	-1
Cc1ccccc1OCC(=O)Nc1ccc(Cl)cc1	0	10	-42	-1
N#Cc1ccccc1OCC(=O)NC(=O)NC1CCCC1	0	-2	62*	-6
Cc1cc(NC(=O)CSc2nc3ccccc3c(=O)[nH]2)no1	0	2	55*	1
CC(C)(C)c1ccc(C(=O)N2CCCCCC2=O)cc1	0	-7	55*	-1
CNC(=O)c1ccccc1Nc1cc(Nc2ncccc2C)ncc1C(F)(F)F	0	36	40*	-2
CCOc1ccccc1N1CC(O)=C(c2nc3ccccc3[nH]2)C1=N	0	8	54*	0
O=C(NC1(C(F)(F)F)NC(=O)N(CCc2ccccc2)C1=O)c1ccccc1 (configuration not stated)	0	-3	5	0
CC(=O)c1ccc(N2C(=O)/C(=C3/C(=O)N(C(C)=O)c4ccccc43)SC2=S)cc1	0	7	-5	-1
Cc1ccc(-c2cn(-c3ccccc3)c3[n+]2CCCS3)cc1	0	16	68*	0
CS(=O)(=O)c1ccc2nc(NC(=O)COc3ccccc3[N+](=O)[O-])sc2c1	0	-16	-58	0
CC(=O)NC1=NN(C(C)=O)C(C)(c2cccs2)S1 (configuration not stated)	0	1	60*	-1
COc1ccc(CNC(=O)c2ccc3nc(-c4ccccc4)c(-c4ccccc4)nc3c2)cc1	1	12	-3	0
OCCNc1nc(N2CCOCC2)nc2c1ncn2-c1ccsc1	0	3	69*	0
COc1cccc(OC)c1OCCOc1ccccc1C	0	-12	8	0
O=C(NCCc1nc(-c2ccccc2)cs1)c1cccc(C(=O)NCCc2nc(-c3ccccc3)cs2)c1	0	-3	48*	1
CCN(CC)c1ccc(/C=C2/SC(=S)N(CCC(=O)OC)C2=O)cc1	0	16	62*	0
CN(Cc1ccccc1)C1=CC(=[N+]2CCCC2)CC(C)(C)C1	0	-3	80*	1
CCOc1ccc(C(=O)Nc2nc3ccc(Cl)cc3s2)cc1	0	5	-16	-1
O=C(N/N=C\c1ccccc1[N+](=O)[O-])c1n[nH]c2c1CCCC2	0	23	54*	-8
COc1ccc2oc(=O)c(-c3csc(Nc4ccccc4OC)n3)cc2c1	0	-5	48*	1
COc1ccc2ccccc2c1/C=N/Nc1ccc(S(N)(=O)=O)cc1[N+](=O)[O-]	0	-7	-2	-1
COc1ccc(OC)c(Nc2cc(C)nc3ccc(OC)cc23)c1	0	1	68*	0
Cc1nc(C)n(-c2ccc(Nc3nccc(-c4cc(F)cc(N5CCCC5)c4)n3)cc2)n1	0	-3	1	0
SMILES	FBW7 act	MITF primary	TEAD-YAP block	GPR151 activ
C=CCn1c(SCC(=O)N2CCCCC2)nc2sc(C)c(C)c2c1=O	0	18	-6	-1
CCN(CC)c1ccc2cc(/C(N)=N/NC(C)=O)c(=O)oc2c1	0	-6	41*	-1
O=S(=O)(Nc1ccc(Cl)c2cccnc12)c1ccccc1	0	18	53*	-1
COc1cc(Br)c(CN(C)CCN(C)C)cc1OC	0	-16	-3	1
CC(=O)Nc1ccc(Nc2nc(N3CCc4ccccc4C3)nc3c2ncn3-c2ccsc2)cc1	0	10	40*	-3
CCN(CC)C(=O)C1CCCN(c2nc(NCc3nc4ccccc4[nH]3)c3ncn(-c4ccccc4)c3n2)C1 (configuration not stated)	0	7	72*	0
CN(C)c1cccc(Nc2ccnc3c(-c4ccc(O)cc4)cnn23)c1	0	-9	-38	1
O=C(/C=C/c1ccc(Br)cc1)Nc1ccccn1	0	11	35*	-7
N#Cc1cc2c(nc1SC1CC(=O)N(c3ccccc3)C1=O)CCCCC2 (configuration not stated)	0	0	-19	-1
N#Cc1cccc(OCc2ccccc2F)c1	0	-8	-5	-1
c1ccc(CNc2ccc3ncc(-c4ccco4)n3n2)nc1	-1	-11	53*	0
CC(=O)c1ccc(-c2cc(F)cc3c2OC(CNC(=O)C2CCOC(C)(C)C2)C3)s1 (configuration not stated)	1	15	12	-1
CCc1ccc(/C=N/NC(=O)c2ccccn2)cc1	0	4	30	-5
N#Cc1cc(Nc2ccccc2Cl)c([N+](=O)[O-])cc1C#N	0	4	74*	-1
COCc1c(C(=O)N(C)CC(O)c2ccccc2)c(=O)cc(C)n1CCCc1ccccc1 (configuration not stated)	0	-6	-43	0
O=C(COc1ccc(C(F)(F)F)cc1[N+](=O)[O-])Nc1ccc(Cl)cc1	0	-2	-14	0
O=C1NCCN(Cc2ccoc2)C1CC(=O)N1CCN(Cc2cccs2)CC1 (configuration not stated)	0	-7	-2	-1
CC(C)[C@@H](CO)Nc1ccc2ncc(-c3cccc(CO)c3)n2n1	0	10	43*	0
Cc1c(C(=O)NC(C)C)sc2ncn(CC(=O)N3CCCCC3C)c(=O)c12 (configuration not stated)	0	7	0	0
COc1ccccc1C(=O)NC(=S)Nc1ccccc1[N+](=O)[O-]	0	1	45*	-1
CCOC(=O)CSC1=C(C#N)C(c2ccc(C)s2)CC(=O)N1 (configuration not stated)	0	20	54*	-1
COC(=O)c1cc([N+](=O)[O-])c(C(=O)OC)cc1Oc1ccc(Cl)cc1Cl	0	11	4	0
CCC(C1CCCCC1)S(=O)(=O)c1ccc(S(=O)(=O)O)cc1 (configuration not stated)	0	6	4	0
Cc1ccc(-c2ncn(-c3ccc(Nc4nccc(-c5ccc(S(C)(=O)=O)c(N6CCCC(O)C6)c5)n4)cc3)n2)cn1 (configuration not stated)	0	12	38*	1
COc1cccc(N2CCN(Cc3ccco3)CC2)c1	0	23	-6	-1
SMILES	FBW7 act	MITF primary	TEAD-YAP block	GPR151 activ
N=c1sc2c(n1CC(=O)c1ccc(Cl)cc1)CCCC2	0	-15	37*	-1
CCOc1cccc2c1OC1(C)CC2NC(=O)N1c1cccc(F)c1 (configuration not stated)	4.4*	-5	11	3
COc1cccc(C2=NC(c3ccc(Br)cc3)NC(c3cc(Br)ccc3O)C2)c1 (configuration not stated)	0	0	1	3
COc1ccc(-c2nc(NCCN(C(C)C)C(C)C)c3[nH]cnc3n2)cc1	0	4	6	1
COc1ccccc1N1CCN(c2c(-c3ccccc3)c(=O)c2=O)CC1	0	-4	67*	-2
CCn1c(SCC(=O)Nc2ccc([N+](=O)[O-])cc2)nnc1-c1ccc(O)cc1	1	4	50*	0
CSc1ccc(CN2CCC(O)CC2)cc1	0	9	0	0
